The values that follow come from PubChem BioAssay (Tox21).

Records with an inconclusive call do not appear. A call without a number means that no potency is given here. A number with no mark means an inactive call. The source made the active and inactive calls. Calls follow the shape of the dose curve; as a rule, active = well fitted cell-killing curve with a large enough effect in the repeat runs; inconclusive = weak or mixed curves, or effect the other way; inactive = no such curve, though single readings can be large or run the other way.

The test can be described thus: qHTS assay to identify small molecule antagonists of the glucocorticoid receptor (GR) signaling pathway - cell viability counter screen (AID 720693). Also: nearly all actives have a fitted effect of over 55% in size. As to conditions: GR-bla HeLa viability, CellTiter-Glo luminescence, 18 h, with 5 nM dexamethasone present; series mostly up to 58.5 µM; viability change, negative = cytotoxic: at the top concentration. The source says: National Center for Advancing Translational Sciences [NCATS]
NIH Chemical Genomics Center [NCGC]
U.S. Environmental Protection Agency [EPA]
National Institutes of Environmental Health Sciences [NIEHS]
National Toxicology Program [NTP]
U.S. Food and Drug Administration [FDA]
The Glucocorticoid receptor (GR) is one of the members of the nuclear receptor family of ligand-dependent transcription factors. GR plays a critical role in carbohydrate, protein and lipid metabolisms and programmed cell death. CellSensor GR-bla HeLa cell line (Invitrogen) contains a beta-lactamase reporter gene under the control of the glucocorticoid response element stably integrated into HeLa cells, a cervical cancer cell line that expresses glucocorticoid receptor. The activation of the reporter gene under culture conditions can be detected by fluorescence intensity. This cell line has been used to screen the Tox21 10K compound library and to identify the compounds that inhibit the GR signaling. The cytotoxicity of the Tox21 compound library against the GR-bla HeLa cell line was tested in parallel by measuring the cell viability using CellTiter-Glo assay in the same wells.
Tox21 Assay Protocol Summary:
The GR-bla HeLa cells were dispensed at 1500 cells/5 ul/well in 1536-well black wall/clear bottom plates using a Multidrop Combi (ThermoFisher Scientific, Waltham, MA) dispenser. After the assay plates were incubated at a 37 C/5% CO2 incubator for 4 hours, 23 nL of compounds dissolved in DMSO, positive controls or DMSO only was transferred to the assay plate by a pintool station (Kalypsys, San Diego, CA), followed by addition of 1 uL of dexamethasone (5 nM, final concentration in the well). The plates were incubated at 37 C for 18 hours. After 1 uL of LiveBLAzerTM B/G FRET substrate was added using a Flying Reagent Dispenser (Aurora Discovery, San Diego, CA), the plates were incubated at room temperature (RT) for 2 hours, and fluorescence intensity was measured by an Envision plate reader (PerkinElmer, Shelton, CT). After measurement of bla assay, 3 ul CellTiter-Glo (Promega, Madison, WI) was added to measure the cytotoxicity and the plates were then incubated at RT for 30 min. The luminescence was measured using a ViewLux (Perkin Elmer) plate reader.
Background: In qHTS, concentration-response curves come from the screen itself.
As for `CC(C)OC=O`, the Potency result was “inactive”.

Regarding `CN1C(C(=O)Nc2ccccn2)=C(O)c2ccccc2S1(=O)=O`, the “viability change, negative = cytotoxic” value is -5.5% [at 78.9 µM].

On to `O=[N+]([O-])c1ccc2c(c1)Cc1ccccc1-2`, for which the Potency result was “inactive”.

Take `COc1cc([C@@H]2c3cc4c(cc3[C@H](O)[C@H]3COC(=O)[C@H]23)OCO4)cc(OC)c1OC`: the Potency result was “inactive”.

As to `CCCCCCCCCCCO`, the “viability change, negative = cytotoxic” value is -2.34% [at 78.9 µM].

On to `CCCC(=O)O`, for which the Potency entry is “inactive”.

For `COc1ccc(C(=O)CC(=O)c2ccc(C(C)(C)C)cc2)cc1`, the Potency entry was “inactive”.

For the compound `O=C(c1ccccc1)c1ccc(O)cc1O`, the Potency entry is “inactive”.

Take `Nc1ccc(Nc2ccccc2)cc1`: the Potency entry was “inactive”.

As for `OCCO`, the Potency result is “inactive”.

Take `Cc1ccc(C)c(O)c1C`: the Potency entry is “inactive”.

With `Cc1ncc[nH]1`, the Potency entry is “inactive”.

Take `CCCCNS(=O)(=O)c1ccccc1`: the Potency result is “inactive”.

On to `Cc1c(C(N)=O)cc([N+](=O)[O-])cc1[N+](=O)[O-]`, for which the Potency entry was “inactive”.

Regarding `CCC(C)CO` (stereo not given), the Potency result is “inactive”.

Consider `CC(C)=CCCC(C)CCO` (stereo not given), for which the Potency result was “inactive”.

As for `OC(CCl)CCl`, the Potency entry was “inactive”.

Turning to `O=S(=O)(O)c1ccc(O)cc1`, the Potency result was “inactive”.

As to `S=C(NC1CCCCC1)NC1CCCCC1`, the Potency result is “inactive”.

In the case of `c1ccc2cc(Nc3ccc(Nc4ccc5ccccc5c4)cc3)ccc2c1`, the Potency entry is “inactive”.

Regarding `Cc1cccc([N+](=O)[O-])c1C`, the Potency result is “inactive”.

Turning to `Nc1ccccc1N`, the “viability change, negative = cytotoxic” value was -0.146% [at 78.9 µM].

With `Cc1cccc(C(=O)O)c1`, the Potency entry was “inactive”.

Consider `C=C(C)C1CC=C(C)CC1` (stereo not given), for which the Potency entry is “inactive”.

As to `COC(C)COC(C)COC(C)CO` (stereo not given), the Potency entry is “inactive”.

With `CC(C)OB(OC(C)C)OC(C)C`, the Potency entry was “inactive”.

Turning to `O=Cc1ccccc1O`, the Potency entry is “inactive”.

In the case of `CC(C)Oc1ccc2c(=O)c(-c3ccccc3)coc2c1`, the Potency result is “inactive”.

Regarding `COC(=O)c1ccccc1`, the Potency result was “inactive”.

In the case of `CCOCCOCCO`, the Potency result was “inactive”.

On to `Cc1ccc2c(n1)Oc1ccc(C(C)C(=O)OCC(=O)N(C)C)cc1C2` (stereo not given), for which the Potency entry was “inactive”.

Take `C=C(C)C(=O)OCCOC(=O)C(=C)C`: the Potency result was “inactive”.

Consider `Cc1[nH]c(=O)c(C#N)cc1-c1ccncc1`, for which the “viability change, negative = cytotoxic” value is 18.3%.

Consider `CCCCC(CC)COC(=O)c1ccc(N(C)C)cc1` (stereo not given), for which the Potency result was “inactive”.

With `Cc1c(OCC(F)(F)F)ccnc1CS(=O)c1nc2ccccc2[nH]1` (stereo not given), the Potency result is “inactive”.

Take `COC(=O)CCC(=O)OC`: the Potency entry was “inactive”.

Consider `CCCCC(CC)COCC1CO1` (stereo not given), for which the “viability change, negative = cytotoxic” value was 19.6%.

Turning to `Clc1nc(Cl)c(Cl)c(Cl)c1Cl`, the Potency result is “inactive”.

As to `c1ccc(Nc2ccccc2)cc1`, the Potency entry was “inactive”.

With `C#C[C@]1(O)CC[C@H]2[C@@H]3CCc4cc(OC)ccc4[C@H]3CC[C@@]21C`, the Potency result was “inactive”.
